# Measurements taken from PubChem BioAssay (Tox21).
# A number with no mark means an inactive call. Records with an inconclusive call do not appear. Where a call stands in place of a potency, no number is given. Activity calls are given as the source filed them. Unless noted, calls come from the whole dose curve.
# What was measured:
# [1] = Nuclear factor erythroid 2-related factor 2/antioxidant responsive element (Nrf2/ARE) small molecule agonists: qHTS cell viability counter screen in human keratinocytes (AID 1919968; active = well fitted curve in the direction sought with a large enough effect in the repeat runs; an effect the other way counts as inactive or inconclusive; note: nearly all actives have a fitted effect of over 55% in size)
# In short: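 Stably transfected HaCaT (KeratinoSens), 1,500/well. Test agents in DMSO were applied for 23 h, 37 C/5% CO2. CellTiter-Fluor was incubated 1 h before the fluorescence read.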
# [2] = Nuclear factor erythroid 2-related factor 2/antioxidant responsive element (Nrf2/ARE) small molecule agonists: luciferase reporter gene qHTS assay in human keratinocytes (AID 1919969); note: nearly all actives have a fitted effect of over 35% in size; note: potency is the fitted concentration of half-maximal effect
# [3] = target: Gonadotropin-releasing hormone receptor (Homo sapiens) (UniProt P30968); experiment: Human gonadotropin-releasing hormone receptor (GnRHR) small molecule agonists, calcium flux assay in GnRHR-HEK293 cells (AID 1920063); note: nearly all actives have a fitted effect of over 35% in size
# Chain of Gonadotropin-releasing hormone receptor (Homo sapiens) (P30968 whole entry, looked up): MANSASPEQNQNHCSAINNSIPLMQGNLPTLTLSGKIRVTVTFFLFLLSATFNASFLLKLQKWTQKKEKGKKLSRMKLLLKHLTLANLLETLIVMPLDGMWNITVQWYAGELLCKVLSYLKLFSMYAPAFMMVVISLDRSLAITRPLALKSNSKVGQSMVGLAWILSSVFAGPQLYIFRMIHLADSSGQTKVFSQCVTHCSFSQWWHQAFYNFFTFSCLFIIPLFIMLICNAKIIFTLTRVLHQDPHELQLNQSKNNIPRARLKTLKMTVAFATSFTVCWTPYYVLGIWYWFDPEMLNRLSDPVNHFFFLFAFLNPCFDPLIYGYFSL
# In short: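 Stable human GnRHR HEK293 line. 18 h plating, then calcium dye for 1 h at 37 C. Agonist-mode compound addition from DMSO stocks; fluorescence monitored 3 min.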
# [4] = target: KiSS-1 receptor (Homo sapiens) (UniProt Q969F8); experiment: Human kisspeptin (KISS1R) small molecule agonists, calcium flux assay in KISS1R-HEK293 cells (AID 1920064; active = well fitted curve in the direction sought with a large enough effect in the repeat runs; an effect the other way counts as inactive or inconclusive)
# Chain of KiSS-1 receptor (Homo sapiens) (Q969F8 whole entry, looked up): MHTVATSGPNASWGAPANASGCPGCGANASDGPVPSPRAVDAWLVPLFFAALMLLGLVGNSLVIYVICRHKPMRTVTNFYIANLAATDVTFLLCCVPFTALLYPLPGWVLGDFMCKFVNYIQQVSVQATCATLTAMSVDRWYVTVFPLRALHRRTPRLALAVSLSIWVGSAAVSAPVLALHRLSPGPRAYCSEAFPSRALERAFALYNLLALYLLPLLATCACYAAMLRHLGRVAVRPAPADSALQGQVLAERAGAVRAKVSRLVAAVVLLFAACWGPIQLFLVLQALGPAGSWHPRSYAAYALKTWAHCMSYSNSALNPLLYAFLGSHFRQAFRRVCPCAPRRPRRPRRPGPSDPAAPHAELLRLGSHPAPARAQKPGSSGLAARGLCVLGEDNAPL
# In short: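 After overnight (18 h) culture at 37 C/5% CO2, human KISS1R-HEK293 cells received calcium dye for 1 h, then test compound; emission at 540 nm (excitation 480 nm) was tracked for 3 min.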
# [5] = G protein-coupled receptor (GPCR) small molecule agonists, calcium flux assay: HEK293 wild type cell line counter screen (AID 1920065)
# In short: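 Following 18 h incubation at 37 C/5% CO2, plates got calcium dye for 1 h; compounds, ATP or DMSO were then pinned in and fluorescence followed kinetically (480/540 nm).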
# [6] = p53 small molecule agonists, cell-based qHTS assay with rat liver microsomes (AID 1963578)
# In short: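 Rat liver microsome activation: microsomes 0.5 mg/mL, NADPH 0.5 mg/mL final; p53RE-bla cells, 16 h 37 C; LiveBLAzer readout, 2 h RT dark.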
# [7] = p53 small molecule agonists, cell-based qHTS assay with human liver microsomes: qHTS cell viability counter screen (AID 1963579); note: nearly all actives have a fitted effect of over 45% in size; note: potency is the fitted concentration of half-maximal effect
# In short: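 Luminescent CellTiter-Glo read-out, 30 min at room temperature, gauged cytotoxicity in p53RE-bla cells exposed 16 h at 37 C to DMSO-dissolved compounds with metabolic activation by human liver microsomes and NADPH, each 0.5 mg/mL final.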
# [8] = p53 small molecule agonists, cell-based qHTS assay with rat liver microsomes: qHTS cell viability counter screen (AID 1963580); note: nearly all actives have a fitted effect of over 45% in size
# In short: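 Counter screen for cytotoxicity under metabolic activation: rat liver microsomes and NADPH, 0.5 mg/mL final each, added with compounds to p53RE-bla HCT-116 cells; 16 h at 37 C, then ATP luminescence read.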
# [9] = p53 small molecule agonists, cell-based qHTS assay: qHTS cell viability counter screen (AID 1963581); note: nearly all actives have a fitted effect of over 45% in size; note: potency is the fitted concentration of half-maximal effect
# In short: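 qHTS counter screen: 16 h compound exposure at 37 C of p53RE-bla HCT-116 cells (4,000 per well, seeded 5 h prior), cell viability by ATP luminescence.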
# [10] = p53 small molecule agonists, cell-based qHTS assay (AID 1963582; active = well fitted activation curve with a large enough effect in the signal ratio in the repeat runs, not every such curve was filed as active; the % refers to the signal ratio)
# In short: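 Measured: fluorescence from cleaved LiveBLAzer substrate. System: p53RE-bla cells, 16 h compound treatment at 37 C, 2 h substrate step at room temperature.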
# [11] = target: 5-hydroxytryptamine receptor 2A (Homo sapiens) (UniProt P28223); experiment: 5-hydroxytryptamine receptor 2A (HTR2A) small molecule antagonists, cell-based qHTS assay (AID 1963586); note: nearly all actives have a fitted effect of over 45% in size
# Chain of 5-hydroxytryptamine receptor 2A (Homo sapiens) (P28223 whole entry, looked up): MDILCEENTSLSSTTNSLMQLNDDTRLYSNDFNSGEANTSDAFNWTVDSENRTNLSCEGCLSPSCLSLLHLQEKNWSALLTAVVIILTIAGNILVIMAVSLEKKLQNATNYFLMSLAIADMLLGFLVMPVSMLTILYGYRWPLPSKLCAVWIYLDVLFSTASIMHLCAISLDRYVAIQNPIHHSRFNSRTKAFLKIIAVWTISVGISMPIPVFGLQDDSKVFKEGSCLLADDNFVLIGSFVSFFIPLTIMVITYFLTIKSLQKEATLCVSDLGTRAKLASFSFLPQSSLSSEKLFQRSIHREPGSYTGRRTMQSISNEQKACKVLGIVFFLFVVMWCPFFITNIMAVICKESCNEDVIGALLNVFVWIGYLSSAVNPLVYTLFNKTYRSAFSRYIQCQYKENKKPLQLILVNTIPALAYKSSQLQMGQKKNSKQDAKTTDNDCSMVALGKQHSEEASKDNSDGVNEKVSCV
# In short: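 CHO cells stably expressing human HTR2A were plated for 18 h at 37 C, then loaded with calcium dye for 1 h. Compounds were preincubated 5 min at room temperature before DOI (4 nM solution) was added. Kinetic fluorescence was read for 3 min.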
# [12] = target: 5-hydroxytryptamine receptor 2A (Homo sapiens) (UniProt P28223); experiment: 5-hydroxytryptamine receptor 2A (HTR2A) small molecule agonists, cell-based qHTS assay (AID 1963587); note: nearly all actives have a fitted effect of over 30% in size
# In short: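 HTR2A-CHO cells, plated 18 h at 37 C/5% CO2, dye-loaded 1 h at 37 C; compounds in DMSO added by pin tool (agonist mode). Intracellular calcium flux read as kinetic fluorescence on FDSS over 2 min at 1 s intervals.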
# [13] = target: Muscarinic acetylcholine receptor M1 (Homo sapiens) (UniProt P11229); experiment: Cholinergic receptor muscarinic 1 (CHRM1) small molecule antagonists, cell-based qHTS assay (AID 1963588); note: nearly all actives have a fitted effect of over 40% in size
# Chain of Muscarinic acetylcholine receptor M1 (Homo sapiens) (P11229 whole entry, looked up): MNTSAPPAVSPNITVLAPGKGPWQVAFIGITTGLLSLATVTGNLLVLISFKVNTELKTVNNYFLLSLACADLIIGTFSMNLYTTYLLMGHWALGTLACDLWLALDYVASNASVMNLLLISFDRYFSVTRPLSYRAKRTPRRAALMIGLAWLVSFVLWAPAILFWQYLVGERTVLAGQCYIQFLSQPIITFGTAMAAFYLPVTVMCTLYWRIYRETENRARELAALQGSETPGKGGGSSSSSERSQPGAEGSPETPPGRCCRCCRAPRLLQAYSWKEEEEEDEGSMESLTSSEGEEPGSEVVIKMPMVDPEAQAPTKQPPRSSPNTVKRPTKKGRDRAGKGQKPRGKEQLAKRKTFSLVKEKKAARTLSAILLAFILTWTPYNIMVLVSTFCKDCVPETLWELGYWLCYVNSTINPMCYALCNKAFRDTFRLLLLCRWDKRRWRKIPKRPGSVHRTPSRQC
# In short: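 Compounds were tested at 15 concentrations in three independent runs. Dye-loaded CHRM1-CHO cells were exposed 5 min at room temperature before stimulation by acetylcholine added at 50nM. Intracellular calcium was read kinetically on FDSS for 3 min.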
# [14] = target: Muscarinic acetylcholine receptor M1 (Homo sapiens) (UniProt P11229); experiment: Cholinergic receptor muscarinic 1 (CHRM1) small molecule agonists, cell-based qHTS assay (AID 1963589); note: nearly all actives have a fitted effect of over 35% in size
# In short: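 Kinetic fluorescence (1 s intervals) of calcium-sensitive dye in human M1 CHO cells after compound addition; cells pre-incubated 18 h at 37 C/5% CO2 and dye-loaded 1 h.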
# [15] = cAMP Responsive Elements (CRE) small molecule agonists, cell-based qHTS assay (AID 1963590)
# In short: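 Test agents in DMSO were incubated 3 h at 37 C/5% CO2 with CRE-bla HEK 293T cells seeded 18 h earlier; LiveBLAzer B/G FRET substrate was added and read after 2 h at room temperature.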
# [16] = cAMP Responsive Elements (CRE) small molecule antagonists, cell-based qHTS assay (AID 1963591; active = well fitted inhibition curve with a large enough effect in the signal ratio in the repeat runs, not every such curve was filed as active; the % refers to the signal ratio)
# In short: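 Reporter line CRE-bla HEK 293T in dialyzed-FBS DMEM; cells preincubated 18 h, treated 3 h with compound plus NKH477 (0.25 uM final); LiveBLAzer FRET, 2 h RT.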
# [17] = target: Beta-2 adrenergic receptor (Homo sapiens) (UniProt P07550); experiment: Adrenergic beta2 receptor (ADRB2) small molecule antagonists, cell-based qHTS assay (AID 1963592); note: series mostly up to about 92 µM; nearly all actives have a fitted effect of over 50% in size
# Chain of Beta-2 adrenergic receptor (Homo sapiens) (P07550 whole entry, looked up): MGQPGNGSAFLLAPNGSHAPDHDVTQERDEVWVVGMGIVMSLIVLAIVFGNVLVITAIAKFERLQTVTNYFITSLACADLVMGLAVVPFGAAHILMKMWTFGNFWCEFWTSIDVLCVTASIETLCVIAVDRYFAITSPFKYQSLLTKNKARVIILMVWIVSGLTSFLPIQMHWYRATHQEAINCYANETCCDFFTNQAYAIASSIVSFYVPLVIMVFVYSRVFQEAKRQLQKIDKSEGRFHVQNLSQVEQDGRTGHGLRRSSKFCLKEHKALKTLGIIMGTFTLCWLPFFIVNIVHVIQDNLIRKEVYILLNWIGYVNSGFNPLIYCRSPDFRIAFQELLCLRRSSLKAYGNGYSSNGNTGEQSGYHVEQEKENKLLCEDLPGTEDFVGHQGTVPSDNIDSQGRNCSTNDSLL
# In short: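 Assay format: CHO-ADRB2 cells, 18-20hr seeding at 37C/5% CO2, then compound plus 1nM isoproterenol agonist mix for 0.5hr RT. Homogeneous time-resolved fluorescence cAMP detection after 1hr, expressed as 665/615 nm ratio.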
# [18] = target: Beta-2 adrenergic receptor (Homo sapiens) (UniProt P07550); experiment: Adrenergic beta2 receptor (ADRB2) small molecule agonists, cell-based qHTS assay (AID 1963593);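 note: CHO cells stably overexpressing human ADRB2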
# In short: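 CHO cells stably over-expressing ADRB2 were plated overnight at 37C, then dosed with compounds plus a stimulation mix containing 100uM IBMX and 25uM Ro-20-1724 for 0.5hr at room temperature. cAMP was measured by HTRF competition, 1hr.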
# [19] = target: D(2) dopamine receptor (Homo sapiens) (UniProt P14416); experiment: Dopamine D2 receptor (DRD2) small molecule agonists, cell-based qHTS assay (AID 1963594); note: nearly all actives have a fitted effect of over 35% in size
# Chain of D(2) dopamine receptor (Homo sapiens) (P14416 whole entry, looked up): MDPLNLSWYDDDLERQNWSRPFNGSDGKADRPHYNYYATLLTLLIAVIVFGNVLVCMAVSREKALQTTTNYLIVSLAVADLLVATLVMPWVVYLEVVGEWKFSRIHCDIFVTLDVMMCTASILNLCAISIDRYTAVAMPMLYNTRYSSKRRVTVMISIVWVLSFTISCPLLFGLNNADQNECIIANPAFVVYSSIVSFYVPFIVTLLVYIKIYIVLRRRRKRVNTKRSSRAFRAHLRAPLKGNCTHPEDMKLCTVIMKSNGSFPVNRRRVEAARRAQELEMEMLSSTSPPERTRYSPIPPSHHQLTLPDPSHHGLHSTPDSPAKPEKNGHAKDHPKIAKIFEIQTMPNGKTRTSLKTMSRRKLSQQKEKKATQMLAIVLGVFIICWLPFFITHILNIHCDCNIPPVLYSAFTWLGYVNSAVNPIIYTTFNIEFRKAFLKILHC
# In short: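 HEK293 cells stably expressing DRD2 were cultured 24 h at 37 C, then given Ro20-1724 (0.1 mM final) and compounds for 10 min at room temperature. NKH477 (200nM) was then added for 30 min. cAMP was read by HTRF.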
# [20] = target: D(2) dopamine receptor (Homo sapiens) (UniProt P14416); experiment: Dopamine D2 receptor (DRD2) small molecule antagonists, cell-based qHTS assay (AID 1963595; active = well fitted inhibition curve with a large enough effect in the signal ratio in the repeat runs, with a control signal flat; the % refers to the signal ratio)
# In short: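 Stable D2 receptor HEK293 line, 24 h after seeding. Compound preincubated 10 min, then quinpirole (12 nM) with forskolin analogue NKH477 (200 nM), 30 min, room temperature. Detection by time-resolved FRET of cAMP.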
Structure (SMILES),Potency [1],Potency [2],Potency [3],Potency [4],Potency [5],Potency [6],Potency [7],Potency [8],Potency [9],Potency [10],Potency [11],Potency [12],Potency [13],Potency [14],Potency [15],Potency [16],Potency [17],Potency [18],Potency [19],Potency [20]
Cc1c(NC(=O)c2cccnc2)c(=O)n(-c2ccccc2)n1C,inactive,inactive,inactive,inactive,inactive,inactive,inactive,inactive,inactive,inactive,inactive,inactive,inactive,inactive,inactive,inactive,inactive,inactive,inactive,
CCCCC(CC)COP(=O)(O)O (stereo unspecified),inactive,inactive,inactive,inactive,inactive,,inactive,inactive,inactive,,inactive,inactive,inactive,inactive,inactive,inactive,inactive,,inactive,inactive
O=C(O)Cc1cc(I)c(Oc2cc(I)c(O)c(I)c2)c(I)c1,inactive,30 µM (active),inactive,inactive,inactive,,17.9 µM (active),inactive,22.5 µM (active),,,,inactive,inactive,,,inactive,,inactive,
CCN(CC)c1cccc(O)c1,inactive,11.1 µM (active),inactive,inactive,inactive,inactive,inactive,inactive,inactive,inactive,inactive,inactive,inactive,inactive,inactive,inactive,inactive,,inactive,inactive
CC(=O)c1ccc[nH]1,inactive,inactive,inactive,inactive,inactive,inactive,inactive,inactive,inactive,inactive,inactive,inactive,inactive,inactive,inactive,inactive,inactive,inactive,,inactive
Cc1cc(C)c(C)c(C)c1,inactive,inactive,inactive,inactive,inactive,,inactive,inactive,,inactive,inactive,inactive,inactive,inactive,inactive,inactive,inactive,,inactive,inactive
C/C(=C\c1ccc(C(=O)O)cc1)c1ccc2c(c1)C(C)(C)CCC2(C)C,inactive,inactive,inactive,inactive,inactive,,inactive,inactive,inactive,inactive,inactive,inactive,inactive,inactive,inactive,inactive,inactive,,inactive,inactive
